Shiga toxin inh = A qHTS for Small Molecule Inhibitors of Shiga Toxin; Vero cells, Shiga toxin protein synthesis inhibition reporter; inhibition, % at 38.7 µM; 290,000 tested, 9.2% active; AID 2315, 2010; in the data active means inhibition mostly above about 28%, no sharp cut-off; inactive means mostly below about 43%
Cycloheximide cs = Cycloheximide Counterscreen for Small Molecule Inhibitors of Shiga Toxin; cell reporter, cycloheximide protein synthesis inhibition counterscreen; max response, %; 300,000 tested, 12% active; in the data active means max response mostly above about 13%, no sharp cut-off; inactive means mostly below about 14%; further: read at 38.3 µM for the half of the compounds with a filed dose
HCV inhibitor = qHTS Assay for Inhibitors of Hepatitis C Virus (HCV); 340,000 tested, 3.4% active; Huh7.5.1 HCVcc-Cre infection, luciferase reporter, 44 h; Potency, µM (top dose mostly 41.8 µM), usual class: inhibitors
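Whole-lifecycle infectious HCVcc-Cre system; cells 1,000/well, compound then virus (~0.5 moi) added 4 h after plating, 44 h culture. Luciferase read 15 sec following 15 min substrate incubation, room temp.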
HCMV inh = qHTS Assay for inhibitors of the human cytomegalovirus (HCMV). HFF cells, HCMV-luciferase reporter, 72 h; hits give low values. activity change, negative = inhibition, % at 57.5 µM. 410,000 tested, 4.5% active. AID 1259415, 2018; in the data active means activity change below about -60%; inconclusive means no clear call, values can overlap the other calls; inactive means above about -39%
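Compounds were evaluated in HFFs infected with an HCMV luciferase reporter virus (MOI 1 PFU/cell). Luciferase in lysates collected 72 h post infection served as the replication measure.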
Pf growth 96h = Primary qHTS for delayed death inhibitors of the malarial parasite plastid, 96 hour incubation; P. falciparum luciferase reporter growth, 96 h; Potency, µM (doses to about 28.7 µM), usual class: inhibitors; 320,000 tested, 6.9% active; AID 504834, 2011
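Erythrocytes infected with luciferase-expressing P. falciparum were dispensed at 2% hematocrit and 0.05% parasitemia (final), then incubated with compounds 96 hours at 37 C in 5% CO2. Luminescence after detection reagent addition reported growth.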
Pf growth 48h = Primary qHTS for delayed death inhibitors of the malarial parasite plastid, 48 hour incubation; AID 504832, 2011; 310,000 tested, 5.9% active; P. falciparum luciferase growth in erythrocytes, 48 h; Potency, µM (top dose mostly 28.7 µM), hits mostly inhibitors
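Luciferase-expressing parasites in RBCs, 2% Hct / 0.1% parasitemia final; RPMI 1640 + 0.5% Albumax; 37 C, 5% CO2, one generation; luminescence read-out, lower signal = inhibition.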
Each line names hits and unclear results; the compound was inactive in the other large screens. Only some compounds are listed: those with a hit (about 21% of all), similar ones and a draw of the others. Unless noted, the call rests on the fitted dose curve; in most records, active means well fitted inhibition curve with a large enough effect; inconclusive means small, poorly fitted or top-dose-only effect, or another doubt; inactive means no such curve, though single readings can be large or run the other way.

CCN(CC)S(=O)(=O)c1ccc(OC)c(NC(=S)Nc2cccc(C)c2C)c1	Cycloheximide cs 24
CC(C)c1nc2oc3c(NCC4CCCO4)ncnc3c2c2c1CCC2 (centres undefined)	HCV inhibitor 11µM, Pf growth 96h 2.9µM, Pf growth 48h 1.9µM
CCOc1ccc(C(=O)Nc2cccc3ncccc23)cc1Br	HCV inhibitor inconclusive, HCMV inh inconclusive
C/C(=N\O)c1ccc2c3c([nH]c2c1)CCCC3	Shiga toxin inh 20, Cycloheximide cs 65, HCV inhibitor inconclusive
COc1cc(NC(=O)CSc2nnc3ccc(-c4cccnc4)nn23)cc(OC)c1	none (no result: Shiga toxin inh, Cycloheximide cs)
Cc1sc(NC(=O)c2ccccc2F)c(CN2CCCCC2)c1C	Shiga toxin inh 127, Cycloheximide cs 50, HCV inhibitor inconclusive, Pf growth 96h inconclusive
Cc1cccc(CN2CCN(c3nc4nonc4nc3NC3CC3)CC2=O)c1	Pf growth 96h inconclusive, Pf growth 48h inconclusive
Cn1c(/C(C#N)=C/c2ccncc2)nc2ccccc21	none
Cc1csc(=NC(=O)c2ccccc2)n1C	Shiga toxin inh 82.8, Cycloheximide cs 50.5
CCN(CC)c1ccc(C(=O)NNC(=O)c2cccn2C)cc1	HCV inhibitor 7.1µM (no result: Shiga toxin inh, Cycloheximide cs)
COc1cc2c(C(=O)O)c(C)n(C)c2cc1Br	HCMV inh inconclusive, Pf growth 96h inconclusive
COc1ccc(-c2c(C)nn3c(C(F)(F)F)cc(-c4ccccc4)nc23)cc1	none (no result: Shiga toxin inh, Cycloheximide cs, HCV inhibitor, Pf growth 96h, Pf growth 48h)
CC(C)Cc1cc(C(=O)N2CCC(N3CCC(C(=O)NC4CC4)CC3)CC2)n[nH]1	HCMV inh inconclusive
O=C(NC1CCCCC1)C1CCCN1S(=O)(=O)c1ccc(F)cc1 (centres undefined)	none
O=C(c1nc2ccc(Cl)cn2c1CNCC[C@@H]1C[C@@H]2C=C[C@H]1C2)N1CCCCCCC1	Pf growth 48h inconclusive
Cc1ccc(CCN=c2c([N+](=O)[O-])nn(-c3ccccc3)n2O)cc1	Pf growth 48h inconclusive
Cc1ccc(O)c(N=NC2=C(O)CC(C)(C)CC2=O)c1	Shiga toxin inh 56, Cycloheximide cs 56, HCV inhibitor inconclusive, HCMV inh -101, Pf growth 96h inconclusive, Pf growth 48h inconclusive
CCC(C#N)(CC)P(=S)(c1ccccc1)c1ccccc1	HCMV inh -73, Pf growth 96h inconclusive, Pf growth 48h inconclusive
CCN1CCc2c(sc(NC(=O)COc3ccccc3)c2C(=O)OC)C1	HCV inhibitor inconclusive, Pf growth 48h 15µM
CCCCNC(=O)C1c2cc(OC)c(OC)cc2C(=O)N(C)C1c1ccc(OC)cc1 (centres undefined)	HCMV inh -99.9, Pf growth 48h inconclusive
Cc1c(Cl)cccc1NC(=S)N(Cc1cccs1)C1CCCC1	Cycloheximide cs 16, Pf growth 96h inconclusive
Cc1ccc(C)c(N2CCN(CCN3CCCCC3)CC2)c1	none
N#Cc1c(NC(=O)c2ccc(-c3ccccc3[N+](=O)[O-])o2)sc2c1CCCC2	HCV inhibitor inconclusive
CCOc1ccc(C(=O)N2CCC(c3nc4ccccc4o3)CC2)cc1	none (no result: Shiga toxin inh, Cycloheximide cs, HCV inhibitor, Pf growth 96h, Pf growth 48h)
O=c1ccn([C@@H]2O[C@H](CNCc3ccc(-c4cc(C(F)(F)F)ccc4Cl)o3)[C@@H](O)[C@H]2O)c(=O)[nH]1	none (no result: Shiga toxin inh, Cycloheximide cs, Pf growth 96h, Pf growth 48h)
CCCCCCn1nc(C(=O)N(CCCC)c2c(N)n(CCC)c(=O)[nH]c2=O)c2ccccc2c1=O	none (no result: Shiga toxin inh, Cycloheximide cs, Pf growth 96h, Pf growth 48h)
CCCCN(CC)CCNC(=O)CCn1cnc2onc(-c3ccc(F)cc3)c2c1=O	none (no result: Shiga toxin inh, Cycloheximide cs, HCV inhibitor, Pf growth 96h, Pf growth 48h)
CC1(C)CC(NC(=O)c2cccc(Cl)c2)CC(C)(C)N1	none
O=C(/C=C/c1ccc(N2CCCCC2)c([N+](=O)[O-])c1)c1ccc(O)cc1	Shiga toxin inh 55, Cycloheximide cs 47, HCV inhibitor inconclusive, Pf growth 96h inconclusive, Pf growth 48h inconclusive
O=C(NC1CCC(O)CC1)c1ccc(-c2ccc([N+](=O)[O-])cc2)o1 (centres undefined)	Cycloheximide cs 17.4, HCV inhibitor inconclusive
CN(C)c1ccc(S(=O)(=O)NCC(=O)OCC(=O)NC(=O)C2CCCCC2)cc1[N+](=O)[O-]	none (no result: Shiga toxin inh, Cycloheximide cs)
O=S(=O)(c1ccc(F)c(F)c1F)N1CCN(c2ncnc3sccc23)CC1	HCV inhibitor inconclusive, HCMV inh -79 (no result: Shiga toxin inh, Cycloheximide cs, Pf growth 96h, Pf growth 48h)
CC(C)OC(=O)c1ccc(OC(=O)c2cccnc2)cc1	Cycloheximide cs 12 (no result: Pf growth 96h)
COC(=O)C1=C(c2ccc(OC(F)(F)F)cc2)C[C@@H]2CC[C@H]1N2C(=O)NCCc1ccccc1	HCV inhibitor inconclusive, HCMV inh inconclusive, Pf growth 96h inconclusive, Pf growth 48h 3.7µM (no result: Shiga toxin inh, Cycloheximide cs)
COc1ccc(/C=N/NC(=O)c2ccc(COc3ccccc3Cl)o2)cc1	HCV inhibitor inconclusive, Pf growth 96h inconclusive
CCC(=O)c1ccc(OCC(=O)NCC2(N3CCCCC3)CCCCC2)cc1	Pf growth 96h 4.7µM
CCC(C)C(NC(=O)C1CCC(=O)N1C(=O)OCc1ccccc1)C(=O)NC(Cc1ccccc1)C(N)=O (centres undefined)	none
COc1cc(C(C(=O)NC2CCCCC2)N(C(=O)c2snc(C(N)=O)c2N)c2ccc(C)cc2)ccc1O (centres undefined)	HCV inhibitor inconclusive, Pf growth 48h 7.38µM
COc1cc(/C=C/C(=O)OCC(=O)N2CCCC2)ccc1OCC#N	Pf growth 96h inconclusive (no result: Shiga toxin inh, Cycloheximide cs)
COc1ccc(N(CN2C(=O)C3CC=CCC3C2=O)C(=O)c2ccco2)cc1 (centres undefined)	none
COc1ccc(CCNC(=O)c2cc3c(=O)n4cccc(C)c4nc3n(Cc3ccncc3)c2=N)cc1	none (no result: HCMV inh, Pf growth 96h)
c1ccc(C2CSc3ccccc3N2)cc1 (centres undefined)	Shiga toxin inh 102.4, Cycloheximide cs 63.8
Cc1ccc(CCN2CC(C(=O)NCCN3CCOCC3)CC2=O)cc1 (centres undefined)	Pf growth 96h 12µM
CC(C)n1nc(C(=O)Nc2cccc(S(=O)(=O)NCc3ccco3)c2)c2ccccc2c1=O	Cycloheximide cs 17, HCV inhibitor inconclusive, Pf growth 96h inconclusive, Pf growth 48h inconclusive
Nc1c(C(=O)Nc2ccc3c(c2)OCCO3)nnn1Cc1cccc(Br)c1	HCV inhibitor inconclusive, Pf growth 96h inconclusive, Pf growth 48h inconclusive (no result: Shiga toxin inh, Cycloheximide cs)
COC(=O)[C@]12CCCCC=C1N(Cc1ccc(Cl)cc1Cl)C(=O)[C@H](CC(=O)NCC13CC4CC(CC(C4)C1)C3)C2	none (no result: Shiga toxin inh, Cycloheximide cs, HCV inhibitor, Pf growth 96h, Pf growth 48h)
COc1ccc(CNC(=O)CCCN2C(=O)COc3ccc(C)cc32)cc1	none (no result: Shiga toxin inh, Cycloheximide cs, HCV inhibitor, Pf growth 96h, Pf growth 48h)
